Laboratory results reported in PubChem BioAssay AID504861 (Broad Institute, 2011).
About 290 (24%) of roughly 1,200 compounds were called active. Not shown: some 3% with an inconclusive outcome.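 How the source made its calls: active means compounds lowering cell viability signal with fitted half-maximal concentration at most ten times their highest tested concentration; inconclusive means flat fit with 30 to 70% signal loss, or poor fit; inactive means the rest.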 Only a sample is shown. Results with a measured potency or affinity are listed apart.

Assay: cytotoxicity in HEK293T cells – cell-based, CellTiter-Glo luminescence, cherry-picks, cytotoxicity control for LMP1 NF-kB inhibitor project, dose response (AID 504861)
Details: HEK293T viability, CellTiter-Glo ATP luminescence, 48 h; series mostly up to 26 µM

Row | SMILES | outcome
1 | O=S(=O)(N/N=C/c1ccccc1F)c1ccccc1 | inactive
2 | Cc1cc(N2CCOCC2)c2c(N)c(Br)cc(C)c2n1 | inactive
3 | C=CCn1c(=O)/c(=C/c2ccc(Cl)cc2)s/c1=C(\C#N)c1nnc2n1CCCCC2 | inactive
4 | NC(=O)CC(NC(=O)c1ccccc1)c1ccc(NC2CCN(Cc3ccccc3)CC2)c([N+](=O)[O-])c1 (stereo unspecified) | inactive
5 | C=CCN1CCN(C(CC(C)C)c2nnnn2CCOC)CC1 (stereo unspecified) | inactive
6 | O=C(CCS(=O)(=O)c1ccccc1)Nc1nccs1 | inactive
7 | CCC(C)(C)NC(=O)C(c1ccc(F)cc1)N(CCOC)C(=O)CCC(=O)Nc1nccs1 (stereo unspecified) | inactive
8 | CCC(=O)OC1c2ccccc2C(=O)N1Cc1ccccc1 (stereo unspecified) | inactive
9 | COc1ccc(S(=O)(=O)N2CCN(CC(=O)Nc3cc(OC)cc(OC)c3)CC2)cc1 | inactive
10 | COC(=O)C1=C(C(=O)c2ccccc2)C(c2ccccc2)n2nnnc2N1 (stereo unspecified) | inactive
11 | O=C(CN1C(=O)CCOc2ccccc21)Nc1ccc(Cl)c(S(=O)(=O)N2CCOCC2)c1 | inactive
12 | CCCCCCCCOC(=O)/C=C/c1c(C)[nH]c(=O)[nH]c1=O | inactive
13 | Cc1c(NC(=O)c2cc(-c3cccs3)nc3ccccc23)c(=O)n(-c2ccccc2)n1C | inactive
14 | Cn1cccc1/C=C1\CC(C(C)(C)C)C/C(=C\c2cccn2C)C1=O (stereo unspecified) | inactive
15 | O=C(c1ccc(COc2ccccc2Cl)o1)N1CCCC1 | inactive
16 | CCCCCCNC(=O)O[C@]12C[C@@H](C(=O)OC)[C@@H](C(=O)OC)C[C@@]1(O)CN(S(=O)(=O)c1ccc(C)cc1)C2 | inactive
17 | COC(=O)CN(c1ccccc1F)S(=O)(=O)c1ccc(C)cc1 | inactive
18 | COc1ccc(-c2[nH]ncc2-c2ccc3c(c2)OCCO3)c(O)c1 | inactive
19 | N#CC1=C(N)OC2=C(C(=O)CCC2)C12C(=O)N1CCCc3cccc2c31 (stereo unspecified) | inactive
20 | COC(CNC(=O)c1ccc(N2CCC3(CC2)OCCO3)c([N+](=O)[O-])c1)OC | inactive
21 | COc1ccc(C)cc1S(=O)(=O)N(CC(=O)Nc1cc([N+](=O)[O-])ccc1C)c1ccc(C)c(C)c1 | inactive
22 | Cc1cc(C(=O)COC(=O)c2cccc(NS(C)(=O)=O)c2)c(C)n1CC1CCCO1 (stereo unspecified) | inactive

Row | SMILES | outcome
23 | O=C(O)c1cccc(NC(=O)c2cn(-c3ccccc3)nc2-c2ccc(F)cc2)c1 | inactive
24 | Cc1ccc(C(=O)Nc2ncc3c(Cl)cccc3n2)cc1 | inactive
25 | CCn1c(CCNC(=O)c2ccc(OC)cc2)nnc1SCc1ccc(Cl)cc1Cl | inactive
26 | CC(C)(C)c1ccc(-c2noc(CCC(N)=O)n2)cc1 | inactive
27 | CCOC(=O)c1cn2nc(N3CCCC3)ccc2n1 | inactive
28 | Cc1ccc(NC(=O)C(=O)Nc2ccccn2)cc1 | inactive
29 | O=C(Nc1cccc(Cl)c1)Nc1cccc(C(=O)O)c1 | inactive
30 | Cc1ccc(NC(=S)NCc2cccs2)cc1 | inactive
31 | S=C(NN=C1C2CC3CC(C2)CC1C3)Nc1ccccc1 | inactive
32 | CNC1(C)[C@H]2CC[C@H](C2)C1(C)C (stereo partly specified) | inactive
33 | CC(=O)c1cccc(NC(=O)Nc2ccc(C(=O)N3CCOCC3)cc2)c1 | inactive
34 | CCCCCc1ccc(-c2ccc(/C=C/C(=O)O)cc2)nc1 | inactive
35 | COc1ccc(-c2nc(C)ncc2-c2ccccc2)c(O)c1 | inactive
36 | Cc1ccc(N(Cc2cc3ccccc3[nH]c2=O)C(=O)c2ccco2)c(C)c1 | inactive
37 | O=C(O)c1cccc(Nc2ccnc(Nc3cccc(C(=O)O)c3)n2)c1 | inactive
38 | CCN(C(=O)CSc1nnc(Nc2cccc(C)c2C)s1)C1CCS(=O)(=O)C1 (stereo unspecified) | inactive
39 | COc1ccc(-c2nc(CN3CCC(C(=O)N4CCOCC4)CC3)c(C)o2)cc1C | inactive
40 | Cc1cc(C)c2sc(NC(=O)C3CC3)nc2c1 | inactive
41 | CCOC(=O)Oc1c(OC)cc(C(=O)O[C@@H]2C[C@@H]3CN4CCc5c([nH]c6cc(OC)ccc56)[C@H]4C[C@@H]3[C@H](C(=O)OC)[C@H]2OC)cc1OC | inactive
42 | Nc1ccn([C@@H]2O[C@H](CO)[C@@H](O)[C@@H]2O)c(=O)n1 | inactive
43 | Cc1cc(N2CCCC2=O)cc(C)c1S(=O)(=O)Nc1c(C)nn(C)c1C | inactive
44 | Cn1cccc1-c1cc(C(=O)N2CCc3c([nH]c4ccccc34)C2c2ccccn2)[nH]n1 (stereo unspecified) | inactive

Row | SMILES | outcome
45 | COc1ccc(-c2oc3ncnc(NCCN4CCOCC4)c3c2-c2ccc(OC)cc2)cc1 | inactive
46 | CSc1nc(C)nc2c1c(=O)n(C)c(=O)n2C | inactive
47 | Cc1ccc(/C=C/c2nc3ccccc3s2)s1 | inactive
48 | Cn1cc(CC(=O)NCCCN2CCCC2)c2ccccc21 | inactive
49 | CCc1cc(Cl)c(OC)c(C(=O)NC[C@@H]2CCCN2CC)c1O | inactive
50 | c1ccc2c3c([nH]c2c1)C(C1CCCCC1)N(Cc1ncc[nH]1)CC3 (stereo unspecified) | inactive
51 | Cc1ccc(C(=O)Nc2sc(Cc3ccc4c(c3)OCO4)c(C)c2C(N)=O)cc1 | inactive
52 | Cn1ncc(Cl)c1C(=O)NC1CCCC1 | inactive
53 | O=C(Nc1ccc(N2CCOCC2)cc1)c1cnccn1 | inactive
54 | CCN(CC)c1ccc(NC(=O)c2cccc(F)c2)c(C)c1 | inactive
55 | COc1ccccc1N1CCN(CCCNC(=O)C2CCCN(c3ncnc4c3nc3n4CCCCC3)C2)CC1 (stereo unspecified) | inactive
56 | CNC(=O)c1[nH]cnc1C(=O)N[C@@H](CCCCNC(=O)OC(C)(C)C)C(=O)OC(C)(C)C | inactive
57 | CCOC(=O)c1c(-n2cccc2)sc2c1CCCC2=O | inactive
58 | Cc1ccccc1C(=O)c1c[nH]c(C(=O)NCc2ccco2)c1 | inactive
59 | O=c1c2cnn(-c3ccccc3)c2nc(-c2cccs2)n1-c1ccc(Cl)cc1 | inactive
60 | Cc1ccc(OCC(=O)NNC(=S)NC(=O)C2CCCCC2)c(C)c1 | inactive
61 | N#Cc1c(NC(=O)CCCC(=O)O)sc2c1CCCCC2 | inactive
62 | COC(=O)CCNc1ccc2c(c1)OCCO2 | inactive
63 | COc1ccc(C(=O)OCC(=O)c2c[nH]c3ccccc23)cc1OC | inactive
64 | Clc1ccc(-c2nnc(NC3=NCCCCC3)o2)cc1 | inactive
65 | O=C(O)c1ccc(-n2cncn2)c([N+](=O)[O-])c1 | inactive
66 | CN(C)c1ccnc2sc(C(N)=O)c(N)c12 | inactive

Row | SMILES | outcome
67 | Cc1ccc(CNC(=O)C2CCN(S(=O)(=O)c3c(C)noc3/C=C/c3ccco3)CC2)cc1 | inactive
68 | Cc1nc(N)nc(SCc2ccc([N+](=O)[O-])cc2)c1N | inactive
69 | COc1cc(/C=N/NC(=O)c2cccc(S(=O)(=O)N3CCOCC3)c2)cc(OC)c1O | inactive
70 | COc1cc(C(=O)Oc2ccccc2/C=N/NC(=O)c2ccc(C)c(Cl)c2)cc(OC)c1OC | inactive
71 | CCCCCC(=O)NC(=S)Nc1ccc(Br)cc1C | inactive
72 | O=C(N/N=C/c1cccc(O)c1)c1ccc2c(c1)OCCO2 | inactive
73 | Cc1cccc(C)c1NC(=O)CN(C)C(=O)c1ccc(-c2cccc(C(F)(F)F)c2)o1 | inactive
74 | COCCNC(=O)C(=O)NCC1OCCN1C(=O)c1ccc(Cl)cc1 (stereo unspecified) | inactive
75 | COC(=O)c1ccc(/C=C(/NC(=O)c2ccccc2)C(=O)N2CCOCC2)cc1 | inactive
76 | Cc1ccc(N=c2c([N+](=O)[O-])nn(-c3ccc4c(c3)OCCO4)n2O)cc1F | inactive
77 | COc1ccc(C(=O)NC(=S)NNC(=O)c2ccc3ccccc3n2)cc1 | inactive
78 | CC(=O)Nc1ccc(OCC(O)CNC(C)C)cc1 (stereo unspecified) | inactive
79 | COc1ccc(-c2cnc(NCc3cc4c(cc3[N+](=O)[O-])OCO4)n2C)cc1 | inactive
80 | Cc1ccc(-n2c(C)c([N+](=O)[O-])c3ccc(O)c(CN(C)C)c32)cc1 | inactive
81 | O=C(Nc1ncccc1O)c1ccc(S(=O)(=O)NCc2ccco2)cc1 | inactive
82 | O=C(/C=C/Nc1ccc(Br)cc1F)c1ccccc1 | inactive
83 | COc1ccccc1C=NN=Cc1ccccc1O | inactive
84 | CC(=O)c1c(C)[nH]c(C(=O)Nc2ccc(C)cn2)c1C | inactive
85 | CN(C)c1cccc(C(=O)N/N=C/c2ccccc2F)c1 | inactive
86 | Cc1ccsc1/C=N/NC(=O)c1ccc2c(c1)OCCO2 | inactive
87 | CCc1nnc(NC(=O)c2ccc(S(=O)(=O)N3CCOCC3)cc2)s1 | inactive
88 | CCCn1c(C)cc(C(=O)COC(=O)c2ccc[nH]c2=O)c1C | inactive

Row | SMILES | outcome
89 | CCn1c2ccccc2c2cc(/C=C(/C#N)C(N)=S)ccc21 | inactive
90 | Oc1c(N=NC(=S)Nc2ccccc2F)c2ccccc2n1Cc1cccc(Cl)c1 | inactive
91 | COC(=O)C1=C(C)N(c2cc(C)cc(C)c2)/C(=C/c2ccc(O)cc2)C1=O | inactive
92 | COC(=O)/C=C/C(=O)Nc1cccc(C(F)(F)F)c1 | inactive
93 | O=C(CN1CCN(S(=O)(=O)c2ccc(F)cc2)CC1)Nc1cccc(C(F)(F)F)c1 | inactive
94 | CCOc1ccc(C(=O)Nc2nnc(SCC(=O)NCC3CCCO3)s2)cc1 (stereo unspecified) | inactive
95 | CN=C1S/C(=C\c2ccc(O)c(Br)c2)C(=O)N1C | inactive
96 | CC(=O)O[C@H]1CC[C@@]2(C)C(=CC[C@H]3[C@@H]4CC[C@H](C(C)=O)[C@@]4(C)CC[C@@H]32)C1 | inactive
97 | NC(=O)C1(Nc2ccc([N+](=O)[O-])cc2)CCCC1 | inactive
98 | Cc1ccccc1Cn1c(O)c(N=NC(=S)Nc2ccccc2F)c2ccccc21 | inactive
99 | CCOc1ccc(NC(=O)Cn2cc(C(=O)CC)c3ccccc32)cc1 | inactive
100 | O=C(O)c1ccc(N/N=C/c2ccc3ncccc3c2)cc1 | inactive
101 | COc1cccc(C(=O)Nc2nc3ccccc3[nH]2)c1 | inactive
102 | O=C(CSc1nc2ccccc2c(=O)n1CCCN1CCOCC1)Nc1ccc(Br)cc1 | inactive
103 | CC(C)(C)c1ccc(C(=O)Nc2nnc(SCC(=O)NCC3CCCO3)s2)cc1 (stereo unspecified) | inactive
104 | CCC(Oc1ccccc1)C(=O)NC1CCSC1=O (stereo unspecified) | inactive
105 | O=C(NC1CCCCC1)N1CCN(c2ccc([N+](=O)[O-])cc2)CC1 | inactive
106 | CCOC(=O)c1sc2nc(C)nc(NCc3ccccc3)c2c1C | inactive
